YopH inh: YopH tyrosine phosphatase inhibitors, primary screen, biochemical, fluorescence Ex485/Em525; YopH tyrosine phosphatase [Yersinia enterocolitica]; inhibition, % (concentration not given with the values); 0.16% of 140,000 active; in the data active means inhibition above about 50%
RmlCD inh mix: RmlC and RmlD coupled enzyme inhibitors, primary screen, biochemical, 384-well, compound mixtures, retest; RmlC/RmlD coupled enzyme inhibition, 384-well mixture HTS; inhibition, % at 5.5 µM; 0.39% of 110,000 active; AID 1532, 2009; in the data active means inhibition above about 30%, passing the limit was not always enough
A number is an active result; i = inactive; nt = no result shown; + = active, no number. In the library only some 0.44% were active in any assay of this set; here they are far more common.

SMILES	YopH inh	RmlCD inh mix
COCCCNC(=O)CCCC(=O)NCCCOC	54.8	i
COc1ccc(S(=O)(=O)N(C)CC(=O)Nc2cccc(C(C)=O)c2)cc1Cl	i	i
CCOC(=O)c1cc2c(nc1N)CC(C)(CC)OC2 (stereo not given)	i	i
Cc1ccccc1Nc1cc2ccccc2c(=O)[nH]1	101	i
CCN(CC)c1ccc(C=Nc2ccccc2)c(O)c1	51.8	i
COc1ccc(N2C(=O)[C@@H]3[C@H](C2=O)[C@H]2c4ccccc4C=CN2[C@@H]3C(C)=O)cc1	60.5	nt
COC(=O)CC(=O)CSc1nc2c(cc1C#N)CCC2	i	77.0
O=C1c2cccnc2C(=O)N1Cc1ccccc1	i	i
CCc1nnc(NC(=O)CSc2nc3c(cc2C#N)CCCC3)s1	i	37
C=C(C)CSc1nc2c(cc1C#N)CCC2	i	i
CC1=C(C)C(=O)C(CCCCC#CCCCC#CCO)=C(C)C1=O	65	i
COC(=O)N(NC(=O)C(O)(c1ccccc1)c1ccccc1)c1ccccc1	i	nt
CC[C@@H](CO)NC(=O)[C@@H]1C=C2c3cccc4c3c(cn4C)C[C@H]2N(C)C1	64	i
O=C(CN1C(=O)C2CC=CCC2C1=O)Nc1nnc(SCc2ccc(Cl)cc2)s1 (stereo not given)	76	i
Cc1ccc(N2C(N)=C(C#N)C(c3cccnc3)C3=C2CCCC3=O)cc1 (stereo not given)	i	nt
O=C(NCCN1CCCCC1)c1ccc(=O)oc1	i	47.8
Cc1nc(NC(=O)CSc2nnc(Cn3nnc4ccccc43)n2C)sc1C	i	nt
CC1CCC2C(=O)N(c3ccc(C(=O)Oc4cccc5cccnc45)cc3)C(=O)C2C1 (stereo not given)	i	nt
CCN(C(=O)c1c(C)cc(=O)oc1C)c1ccc2c(c1)OCO2	i	i
CC(C)=CC(=O)NCc1c(Cl)cccc1-n1cccc1	i	i
Cc1ccc(CN2CCSCC2)c(C)c1	i	nt
CCOc1ccccc1C1C(C#N)=C(N)Nc2onc(-c3ccccc3)c21 (stereo not given)	65.2	i
O=c1onc(-c2ccc(Cl)cc2)n1Cc1ccc(F)cc1	i	nt
COCCNC(=O)c1c(N)n(CCC(C)C)c2nc3ccccc3nc12	i	i
Cc1nc2ccc(-c3nc4ccccc4o3)cc2[nH]1	i	i
SMILES	YopH inh	RmlCD inh mix
CC(C)Oc1cc2oc(=O)c3c(c2cc1Cl)CCC3	i	i
COC(=O)[C@H]1[C@@H](C)N(Cc2ccccc2)C(=O)N[C@H]1c1cccc(C(F)(F)F)c1	nt	i
CCCNc1nc(C)cc(-c2cc(C(=O)NC3CCCC3)on2)n1	nt	i
Cc1ccc2c(c1)CC1(CN2C)C(=O)OC2(CCCCC2)OC1=O	i	i
Cc1cccn2c(=O)c(C=Nc3ccccc3)c(NCCO)nc12	i	36.6
CCOC(=O)C(=CNc1ccc2c(c1)nnn2-c1ccc(Cl)cc1)C(=O)OCC	i	nt
Cc1nc2c(=O)n(C)c(=O)nc-2n(C)n1	101.1	nt
O=C(CN1CCN(Cc2ccccc2)CC1)N1CCCc2c1c(=O)oc1ccc(O)cc21	i	nt
S=C(c1cn(Cc2ccc(Br)cc2)c2ccccc12)N1CCOCC1	i	nt
COc1ccc(-c2cc3nc4n(c(=O)c3s2)CCC4)cc1	i	50
CCC1ON(c2ccccc2)C2c3nc4ccccc4n3CC12 (stereo not given)	nt	i
CCN(CC)CCC(c1ccc2c(c1)OCO2)c1c(O)cc(OC)cc1OC (stereo not given)	nt	i
C=CCON1C(=O)c2ccccc2C1=O	i	i
O=C(N/N=C/c1ccccc1F)c1ccc(COc2ccccc2Cl)o1	i	nt
Cc1n[nH]c(=O)nc1Nc1ccc(O)cc1	i	i
CCC(=O)Nc1nonc1-c1nc2ccccc2n1CCC(C)C	57	i
CCOC(=O)c1sc2nc(C(C)C)c3c(c2c1N)CC(C)(C)OC3	i	i
CCOC(=O)c1c2c(n(C)c1C)C(=O)C(=O)c1ccc(Br)cc1-2	88.5	i
CC1=C(C(=O)OCC(C)C)C2(O)C(=O)c3ccccc3C2(O)N1 (stereo not given)	69	nt
CC(C)(C)c1cc(OC(=O)c2ccncc2)ccc1O	56.8	i
CS(=O)(=O)N(CC(=O)Nc1ccc(S(=O)(=O)N2CCCC2)cc1)c1ccccc1F	i	nt
CCN(CC)S(=O)(=O)c1ccc(C(=O)N2CCCCC2)cc1	i	i
NC(=O)c1cc[n+](CC2=C(C(=O)O)N3C(=O)[C@@H](NC(=O)C(c4ccccc4)S(=O)(=O)[O-])[C@H]3SC2)cc1 (stereo not given in full)	i	i
O=c1oc2cc(O)ccc2c2ccccc12	i	i
COc1cc(C2Nc3ccc4ncccc4c3C3=C2C(=O)CCC3)ccc1O (stereo not given)	i	i
CCCC1=C(C(=O)OCC)C(c2ccncc2)n2ncnc2N1 (stereo not given)	i	i
